7 molecules from PubChem BioAssay (Tox21) can be followed below.

A number with no mark means an inactive call. Results filed as inconclusive are left out. Activity calls are given as the source filed them. Unless noted, the call rests on the fitted dose curve; in most records, active means well fitted curve in the direction sought with a large enough effect in the repeat runs; inconclusive means weak or mixed curves; inactive means no such curve, though single readings can be large; an effect the other way counts as inactive or inconclusive.

In test [1] the target is Thyrotropin receptor (Homo sapiens) (UniProt P16473). Description: qHTS assay to identify small molecule antagonists of the thyroid stimulating hormone receptor (TSHR) signaling pathway (AID 1259385; calls by dose curve; further: nearly all actives have a fitted effect of over 20% in size). The method, boiled down: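 Antagonist mode: compound-treated TSHR-expressing HEK293 cells were stimulated with 1.5 ng/mL TSH (final) in presence of Ro20-1724 for 30 min at RT. HTRF cAMP detection after 1 h; each compound tested at 15 concentrations, triplicate.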
Chain of Thyrotropin receptor (Homo sapiens) (P16473 whole entry, looked up): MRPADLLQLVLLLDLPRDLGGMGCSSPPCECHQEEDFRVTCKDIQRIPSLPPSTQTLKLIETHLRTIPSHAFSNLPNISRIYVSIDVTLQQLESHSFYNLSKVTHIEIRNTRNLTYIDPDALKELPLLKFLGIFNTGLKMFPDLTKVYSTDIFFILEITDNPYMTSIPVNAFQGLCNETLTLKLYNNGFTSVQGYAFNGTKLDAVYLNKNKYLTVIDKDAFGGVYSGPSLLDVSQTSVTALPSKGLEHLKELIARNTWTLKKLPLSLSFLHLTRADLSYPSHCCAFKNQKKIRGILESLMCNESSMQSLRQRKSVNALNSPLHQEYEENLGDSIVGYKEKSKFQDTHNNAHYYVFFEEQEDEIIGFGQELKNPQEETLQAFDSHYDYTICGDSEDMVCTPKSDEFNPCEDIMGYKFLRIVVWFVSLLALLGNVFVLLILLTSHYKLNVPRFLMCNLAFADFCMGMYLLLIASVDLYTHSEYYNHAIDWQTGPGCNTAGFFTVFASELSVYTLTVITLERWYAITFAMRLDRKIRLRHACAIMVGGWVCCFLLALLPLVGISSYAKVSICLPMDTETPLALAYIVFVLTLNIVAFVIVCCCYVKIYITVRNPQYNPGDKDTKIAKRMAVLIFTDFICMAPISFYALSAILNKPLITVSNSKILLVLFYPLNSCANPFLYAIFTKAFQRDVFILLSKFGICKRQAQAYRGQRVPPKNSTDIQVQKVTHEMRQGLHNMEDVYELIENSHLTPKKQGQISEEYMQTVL

Test [2] in a line: qHTS assay to identify small molecule agonists of the estrogen receptor alpha (ER-alpha) signaling pathway in the presence of an antagonist - cell viability counter screen (AID 1259386).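 Further: series mostly up to about 92 µM; cells exposed to compounds for 22 h at 37 °C before the viability read; nearly all actives have a fitted effect of over 30% in size.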 In a few lines:
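Cytotoxicity was measured in parallel with the ERE-luciferase agonist screen, in the same wells. The cells were VM7Luc4E2, which endogenously express ER-alpha, and treatment was with compounds plus 10.0nM ICI-182,780 for 22hr.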
(In general: In qHTS, concentration-response curves come from the screen itself.)

In test [3] the target is Progesterone receptor (Homo sapiens) (UniProt P06401). Description: qHTS assay to identify small molecule agonists of the progesterone receptor (PR) signaling pathway (AID 1346784; calls by dose curve; further: nearly all actives have a fitted effect of over 30% in size). In a few lines: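 PR-UAS-bla HEK 293T cells carrying a UAS-driven beta-lactamase reporter were seeded in medium with 2% charcoal-stripped FBS, preincubated 6 hr at 37C, then exposed to compounds in DMSO for 16 hr; agonism was read by LiveBLAzer B/G FRET fluorescence.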
Chain of Progesterone receptor (Homo sapiens) (P06401 whole entry, looked up): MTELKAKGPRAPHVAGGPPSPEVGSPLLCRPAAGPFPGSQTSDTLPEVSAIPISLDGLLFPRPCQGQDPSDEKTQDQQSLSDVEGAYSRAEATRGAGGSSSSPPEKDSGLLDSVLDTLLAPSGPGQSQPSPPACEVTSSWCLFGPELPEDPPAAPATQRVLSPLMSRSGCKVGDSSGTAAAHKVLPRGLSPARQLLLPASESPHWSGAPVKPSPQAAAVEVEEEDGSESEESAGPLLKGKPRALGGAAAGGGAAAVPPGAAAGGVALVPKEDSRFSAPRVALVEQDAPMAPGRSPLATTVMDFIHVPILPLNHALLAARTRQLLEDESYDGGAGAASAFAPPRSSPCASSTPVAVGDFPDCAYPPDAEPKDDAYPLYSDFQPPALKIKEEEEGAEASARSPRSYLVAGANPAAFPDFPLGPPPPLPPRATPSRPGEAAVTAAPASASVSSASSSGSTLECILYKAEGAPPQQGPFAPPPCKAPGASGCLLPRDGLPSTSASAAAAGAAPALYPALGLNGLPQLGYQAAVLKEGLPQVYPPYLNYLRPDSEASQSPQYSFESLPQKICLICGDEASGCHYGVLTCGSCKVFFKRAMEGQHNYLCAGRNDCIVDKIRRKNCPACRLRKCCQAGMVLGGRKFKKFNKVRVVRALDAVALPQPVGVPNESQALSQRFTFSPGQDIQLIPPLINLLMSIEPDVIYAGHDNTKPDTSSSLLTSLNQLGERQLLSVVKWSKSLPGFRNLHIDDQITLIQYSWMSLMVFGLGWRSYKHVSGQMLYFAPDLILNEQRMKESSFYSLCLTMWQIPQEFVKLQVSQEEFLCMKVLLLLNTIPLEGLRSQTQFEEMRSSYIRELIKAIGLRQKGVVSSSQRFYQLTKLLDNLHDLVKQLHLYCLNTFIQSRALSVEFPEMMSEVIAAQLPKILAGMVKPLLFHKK

Test [4] in a line: qHTS assay to identify small molecule agonists of the progesterone receptor (PR) signaling pathway - cell viability counter screen (AID 1346799; calls by dose curve; further: nearly all actives have a fitted effect of over 45% in size; further: potency means the concentration at half of the fitted maximal effect). In a few lines:
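PR-UAS-bla HEK293T cells, 3,000 per well in medium with 2% charcoal-stripped FBS, were preincubated 6 hr at 37C, then exposed to compounds for 16 hr; viability was read as CellTiter-Glo luminescence after 30 min at room temperature.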

Test [5] in a line: qHTS assay to identify small molecule antagonists of the TGF-beta/Smad signaling pathway - cell viability counter screen (AID 1346824). Further: nearly all actives have a fitted effect of over 50% in size. The method, boiled down:
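Cytotoxicity counter-screen run in the same wells as the beta-lactamase Smad reporter read: CellTiter-Glo luminescence after 30 min at room temperature. HEK 293T SBE-bla cells had 5 hr compound exposure at 37 C with TGF-beta1 (0.25 ng/mL stock).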

A short description of test [6]: qHTS assay to identify small molecule agonists of the TGF-beta/Smad signaling pathway - cell viability counter screen (AID 1346829). Further: top concentration of the series differs between compounds; nearly all actives have a fitted effect of over 45% in size. In a few lines:
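Tox21 qHTS format: SBE-bla HEK 293T cells treated with DMSO-dissolved compounds for 5 hr; CellTiter-Glo luminescence after 30 min at room temperature.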

Test [7] in a line: qHTS assay to identify small molecule agonists of the TGF-beta/Smad signaling pathway (AID 1346859; active means well fitted activation curve with a large enough effect in the signal ratio in the repeat runs, not every such curve was filed as active; the % refers to the signal ratio; further: series mostly up to about 77 µM). In a few lines:
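HEK 293T cells stably carrying a beta-lactamase reporter driven by the Smad binding element were seeded overnight, exposed to DMSO-dissolved compounds for 5 hr at 37 C, 5% CO2, then loaded with FRET substrate for 2 hr at room temperature.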

The target of test [8] is Thyrotropin-releasing hormone receptor (Homo sapiens) (UniProt P34981). Description: qHTS assay to identify small molecule antagonists of the thyrotropin-releasing hormone receptor (TRHR) signaling pathway (AID 1346877; active means well fitted inhibition curve with a large enough effect in the repeat runs, not every such curve was filed as active; further: series mostly up to about 51 µM). The method, boiled down: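 Antagonism is measured as suppression of the calcium response to 1 nM TRH in TRHR-HEK293 cells that have been dye-loaded for 2 h at 37 °C after overnight plating. Each compound is tested at 15 concentrations in triplicate.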
Chain of Thyrotropin-releasing hormone receptor (Homo sapiens) (P34981 whole entry, looked up): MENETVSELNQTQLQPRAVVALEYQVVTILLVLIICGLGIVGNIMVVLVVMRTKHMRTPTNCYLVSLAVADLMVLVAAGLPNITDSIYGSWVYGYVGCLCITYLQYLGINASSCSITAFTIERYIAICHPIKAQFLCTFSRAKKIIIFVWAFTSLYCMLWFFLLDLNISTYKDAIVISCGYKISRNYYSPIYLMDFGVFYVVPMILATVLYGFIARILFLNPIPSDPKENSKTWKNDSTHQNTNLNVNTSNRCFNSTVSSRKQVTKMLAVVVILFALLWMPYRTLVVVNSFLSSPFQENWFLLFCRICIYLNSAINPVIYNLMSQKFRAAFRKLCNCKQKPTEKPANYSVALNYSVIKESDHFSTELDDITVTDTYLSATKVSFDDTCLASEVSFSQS

Test [9] has the same target. Description: qHTS assay to identify small molecule agonists of the thyrotropin-releasing hormone receptor (TRHR) signaling pathway (AID 1346891; calls by dose curve; further: series mostly up to about 58 µM). The method, boiled down:
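TRHR-expressing HEK293 cells were plated 18 h at 37 °C/5% CO2, loaded with calcium dye 2 h at 37 °C, then given compound in DMSO; fluorescence was read kinetically for 3 min at 1 s intervals.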

Test [10] is described as follows: Human pregnane X receptor (PXR) small molecule agonists, qHTS cell viability counter screen (AID 1346977). Further: nearly all actives have a fitted effect of over 50% in size. Further: potency means the concentration at half of the fitted maximal effect. The method, boiled down:
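PXR-Luc HepG2 cells in medium with 5% charcoal-stripped FBS were pre-incubated 5hr, then exposed to compounds for 24hr at 37C. Viability was read in the same wells by CellTiter-Fluor fluorescence, reagent added after 23hr with a 1hr incubation.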

A short description of test [11]: Caspase-3/7 induction in HepG2 cells by small molecules, qHTS assay (AID 1346978). Further: nearly all actives have a fitted effect of over 15% in size. Further: potency means the concentration at half of the fitted maximal effect. The method, boiled down: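 Caspase-3/7 induction was measured by Caspase-Glo 3/7 luminescence (30 min, room temperature) after a 17 hr compound exposure of wild-type HepG2 cells seeded at 2,000 per well and pre-incubated 5 hr.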
Test [12] can be described thus: Caspase-3/7 induction in CHO-K1 cells by small molecules, qHTS cell viability counter screen (AID 1346979). Further: nearly all actives have a fitted effect of over 35% in size. Further: potency means the concentration at half of the fitted maximal effect. The method, boiled down:
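Wild-type CHO-K1 cells were seeded at 1,500 per well, rested 5hr at 37 C, then exposed to compounds in DMSO. After 16hr, CellTiter-Fluor reagent was added and fluorescence read 1hr later as the viability measure.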

Test [13] in a line: Caspase-3/7 induction in CHO-K1 cells by small molecules, qHTS assay (AID 1346980). Further: nearly all actives have a fitted effect of over 15% in size. The method, boiled down:
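Luminescent Caspase-Glo 3/7 read (30min, room temperature) quantified apoptosis induction. Cells were wild-type CHO-K1, treated with compound for 17hr at 37 C and 5% CO2.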

The nature of test [14]: Caspase-3/7 induction in HepG2 cells by small molecules, qHTS cell viability counter screen (AID 1346981). Further: nearly all actives have a fitted effect of over 30% in size. Further: potency means the concentration at half of the fitted maximal effect. The method, boiled down: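 Cell viability is measured as a cytotoxicity counter screen alongside the Caspase-Glo 3/7 readout in identical wells. Wild-type HepG2 cells are treated with test compounds for 16 hr at 37 C before CellTiter-Fluor addition and a 1-hr incubation.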

In test [15] the target is Nuclear receptor subfamily 1 group I member 2 (Homo sapiens) (UniProt O75469). Nature of the test: Human pregnane X receptor (PXR) small molecule agonists, qHTS assay (AID 1346982). Further: nearly all actives have a fitted effect of over 35% in size. Further: potency means the concentration at half of the fitted maximal effect. In a few lines: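 Cells: HepG2 stably carrying PXR-Luc. Medium held 5% charcoal-stripped FBS. Compounds in DMSO added after 5 hr plating, incubated 24 hr, then luminescence quantified with ONE-Glo.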
Chain of Nuclear receptor subfamily 1 group I member 2 (Homo sapiens) (O75469 whole entry, looked up): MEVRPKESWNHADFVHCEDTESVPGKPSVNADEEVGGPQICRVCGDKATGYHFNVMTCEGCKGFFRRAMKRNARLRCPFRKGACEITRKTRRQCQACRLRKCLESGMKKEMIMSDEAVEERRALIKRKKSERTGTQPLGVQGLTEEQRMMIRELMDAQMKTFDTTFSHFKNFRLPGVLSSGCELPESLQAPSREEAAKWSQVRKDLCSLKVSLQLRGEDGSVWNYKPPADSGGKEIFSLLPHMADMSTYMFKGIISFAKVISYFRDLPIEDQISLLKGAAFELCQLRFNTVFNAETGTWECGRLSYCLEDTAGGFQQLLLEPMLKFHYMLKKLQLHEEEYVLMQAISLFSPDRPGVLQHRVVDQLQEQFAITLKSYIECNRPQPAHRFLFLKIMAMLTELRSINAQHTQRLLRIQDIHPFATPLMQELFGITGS

Test [16] deals with Progesterone receptor (Homo sapiens) (UniProt P06401). Nature of the test: qHTS assay to identify small molecule antagonists of the progesterone receptor (PR) signaling pathway (AID 1346795; active means well fitted inhibition curve with a large enough effect in the signal ratio in the repeat runs, not every such curve was filed as active; the % refers to the signal ratio; further: potency means the concentration at half of the fitted maximal effect). In a few lines:
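PR-UAS-bla HEK293T cells carrying a UAS-driven beta-lactamase reporter were plated in medium with 2% charcoal-stripped FBS and rested 6 hr at 37C. Compounds were added with 1 nM R5020 (final) for 16 hr, then FRET substrate loaded 2 hr at room temperature.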

A short description of test [17]: qHTS assay to identify small molecule antagonists of the progesterone receptor (PR) signaling pathway - cell viability counter screen (AID 1346798). Further: nearly all actives have a fitted effect of over 50% in size. Further: potency means the concentration at half of the fitted maximal effect. In a few lines:
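PR-UAS-bla HEK293T cells in medium with 2% charcoal-stripped FBS were treated with compounds plus R5020 for 16 hr at 37C. Cell viability was then read by CellTiter-Glo luminescence after 30 min at room temperature in the same wells.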

In test [18] the target is Nuclear receptor subfamily 1 group I member 2 (Rattus norvegicus) (UniProt Q9R1A7). Description: Rat pregnane X receptor (rPXR) activation by small molecules, qHTS assay (AID 1346983). Further: nearly all actives have a fitted effect of over 20% in size. As to conditions: rPXR luciferase reporter cells, One-Glo luminescence, 24 h; max activation: active compounds read high. In a few lines: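 Luminescent readout (One-Glo luciferase, 30 min room temperature) followed 24 hr compound treatment at 37 C of rPXR cells plated 2,000 per well and preincubated 5hr; qHTS format with compounds delivered in DMSO.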
Chain of Nuclear receptor subfamily 1 group I member 2 (Rattus norvegicus) (Q9R1A7 whole entry, looked up): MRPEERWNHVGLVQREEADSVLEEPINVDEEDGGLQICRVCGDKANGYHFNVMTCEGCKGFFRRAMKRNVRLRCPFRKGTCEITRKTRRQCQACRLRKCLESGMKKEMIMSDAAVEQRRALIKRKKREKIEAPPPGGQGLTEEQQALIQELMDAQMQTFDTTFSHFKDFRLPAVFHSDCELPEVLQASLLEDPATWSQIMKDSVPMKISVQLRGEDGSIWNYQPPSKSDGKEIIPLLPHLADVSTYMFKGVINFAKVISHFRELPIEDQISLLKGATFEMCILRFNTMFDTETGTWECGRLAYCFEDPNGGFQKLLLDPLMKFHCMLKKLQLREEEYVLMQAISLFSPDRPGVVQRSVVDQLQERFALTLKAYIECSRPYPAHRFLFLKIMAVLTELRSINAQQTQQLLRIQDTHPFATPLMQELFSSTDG

For test [19], the target named is Nuclear receptor subfamily 1 group I member 2 (Homo sapiens) (UniProt O75469). Nature of the test: CYP3A4 induction through human pregnane X receptor (PXR) by small molecules, qHTS assay (AID 1346984). Further: nearly all actives have a fitted effect of over 40% in size. The method, boiled down: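 Quantitative HTS in DPX-2 cells, i.e. HepG2 transfected with PXR response element and CYP3A4-promoter luciferase. Compounds in DMSO incubated 24hr at 37C; then P450-Glo CYP3A4 substrate, 3uM final, 3hr; One-Glo luminescence.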

For test [20] the target is unchanged. Nature of the test: Human pregnane X receptor (PXR) activation by small molecules, qHTS assay (AID 1346985). Further: nearly all actives have a fitted effect of over 40% in size. Further: potency means the concentration at half of the fitted maximal effect. In a few lines: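 DPX-2 cells (HepG2 co-transfected with a PXR response element and a CYP3A4-promoter luciferase construct) were seeded at 2,000 per well, rested 5 hr at 37C, then exposed to DMSO-dissolved compounds for 24 hr. Activation was read as luciferase luminescence.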
On the % scale 0 is the no-effect control and ±100 the full control effect.

As for `CC(=O)C(=O)CC(C)C`, the Potency entry in test [1], in test [2], in [3], in test [4], in [6] and in test [7] was “inactive” each time. For the same molecule, the Potency entry in [10], in test [11], in [12], in test [14] and in [15] was “inactive” throughout. Moreover, the outcome in [5], in test [8], in test [9] and in test [13] was inactive.
As for `N[C@@H](Cc1cc(I)c(O)c(I)c1)C(=O)O`, the Potency result in test [1], in test [2], in [16], in [17], in [4] and in test [6] was “inactive” throughout. In addition, the Potency result in [7], in test [10], in [11], in test [14] and in [15] was “inactive” in each case. In addition, the result in [5], in [8], in test [9] and in test [13] was inactive. The Potency in test [12] is 23.7 µM (active).
Take `COc1cc(OC)c2ccc(=O)oc2c1`: the Potency entry in [1], in test [2], in test [3], in test [17], in test [4] and in test [7] was “inactive” each time. Besides, the Potency result in [10], in test [11] and in test [15] was “inactive” throughout. Further, the result in test [5] and in test [13] was inactive.
Turning to `Cc1c[nH]c2ccccc12`, the Potency entry in test [1], in [2], in test [16], in test [17], in test [4] and in test [6] was “inactive” each time. In addition, the Potency entry in test [7], in test [10], in [11], in [12], in test [14] and in [15] was “inactive” in each case. The Potency entry in test [19] and in test [20] was “inactive” throughout. Besides, the molecule was classed as inactive in test [5], in test [8], in test [9] and in test [13]. The max activation in test [18] is -6.59%.
As for `O[C@@H](CNC[C@H](O)[C@H]1CCc2cc(F)ccc2O1)[C@@H]1CCc2cc(F)ccc2O1`, the Potency entry in test [1], in [2], in test [6], in test [7] and in test [15] was “inactive” in each case. In addition, the Potency in [16] was 26.6 µM (active); in test [17] it was 29.8 µM (active); in test [4], 29.8 µM (active); in test [10] it was 29.8 µM (active); in test [11], 33.5 µM (active); in [12], 33.5 µM (active).
Consider `COc1ccc(/C=C/C(=O)c2ccc(OC)cc2OC)cc1`, for which the Potency result in [1], in test [2], in test [3], in [6], in [7] and in [10] was “inactive” each time. Also, the Potency entry in test [14] and in [19] was “inactive” in each case. Moreover, the outcome in test [5], in [8], in test [9] and in test [13] was inactive. Moreover, the Potency was 10.6 µM (active) in [11], 29.8 µM (active) in test [15] and 22.4 µM (active) in test [20].
`CNS(=O)(=O)c1cc(C(=O)N2CCC(CCN3C4CCC3CC(n3c(C)nc5ccccc53)C4)(c3cccc(F)c3)CC2)c(Cl)cc1F` (stereo not given): the Potency entry in test [1], in test [2], in test [3] and in test [15] was “inactive” each time. Further, the Potency in test [17] is 24.3 µM (active); in [12], 17.2 µM (active); in test [14] it was 13.7 µM (active). Further, in test [13], the result was inactive.
